Epigenetic mod = qHTS Assay for Epigenetic Modulators; mouse C127i GFP locus derepression, cytometry, 30 h; Potency, µM (doses to about 46.1 µM); hit rate 0.09% among 68,000
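Murine C127i mammary cells carrying a silenced, stably integrated CMV-driven GFP reporter were treated with compound for 30 hours at 37 C. After PBS washes, GFP-positive cells were counted by laser-scanning microplate cytometry.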
TSHR ag = qHTS Assay for Agonists of the Thyroid Stimulating Hormone Receptor; Thyrotropin receptor (Homo sapiens), P16473; HEK293-CNG-TSHR cells (CNG channel as cAMP sensor), membrane potential dye, cAMP; Potency, µM (top dose mostly 57.1 µM), usual class: activators; hit rate 0.48% among 73,000; active means well fitted activation curve with a large enough effect in the main read-out, with a control signal flat, not every such curve was filed as active; inconclusive means small, poorly fitted or top-dose-only effect, or a change in a side signal; inactive means no such curve, though single readings can be large or run the other way; reference of the percent scale not stated here;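 further: the control signal comes from parental cells without the receptor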
Target sequence (P16473 whole entry, looked up): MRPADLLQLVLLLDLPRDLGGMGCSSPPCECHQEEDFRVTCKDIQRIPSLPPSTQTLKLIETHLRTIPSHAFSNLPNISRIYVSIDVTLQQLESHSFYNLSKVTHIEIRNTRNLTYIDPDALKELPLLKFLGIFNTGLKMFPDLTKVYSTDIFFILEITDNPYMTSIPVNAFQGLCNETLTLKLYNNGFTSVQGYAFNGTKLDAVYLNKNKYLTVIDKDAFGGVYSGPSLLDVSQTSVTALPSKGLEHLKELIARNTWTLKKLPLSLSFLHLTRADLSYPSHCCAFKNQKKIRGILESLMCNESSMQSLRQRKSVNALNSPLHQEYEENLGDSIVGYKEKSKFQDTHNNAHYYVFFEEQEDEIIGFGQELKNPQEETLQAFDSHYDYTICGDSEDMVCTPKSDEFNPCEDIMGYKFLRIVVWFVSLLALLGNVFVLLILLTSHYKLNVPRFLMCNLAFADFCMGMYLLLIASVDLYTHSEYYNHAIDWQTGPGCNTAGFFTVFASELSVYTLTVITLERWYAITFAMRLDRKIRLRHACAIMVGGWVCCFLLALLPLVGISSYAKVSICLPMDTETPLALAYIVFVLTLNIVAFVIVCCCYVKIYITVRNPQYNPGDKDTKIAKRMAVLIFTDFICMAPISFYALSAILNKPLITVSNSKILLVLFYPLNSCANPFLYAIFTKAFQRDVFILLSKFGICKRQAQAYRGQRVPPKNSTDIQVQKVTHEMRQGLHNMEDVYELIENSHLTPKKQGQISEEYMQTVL
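cAMP rise detected as CNG-channel membrane depolarization by fluorescent dye (emission 590 nm), 30 min after compound, following 60 min dye loading containing 100 uM RO 20-1724 at room temperature. Cells: TSHR/CNG HEK 293, with parental CNG HEK 293 as control.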
Ub-GFP proteasome = Ubiquitin-GFP Assay; Ubiquitin-GFP reporter cells, proteasome inhibition, GFP fluorescence; response scale: untreated = 0%, 10 µM MG-132 = 100%; Potency, µM (highest dose often 45.9 µM), actives largely listed as activators; 67,000 tested, under 10 active; active means well fitted activation curve with a large enough effect, not every such curve was filed as active; inconclusive means small, poorly fitted or top-dose-only effect, or another doubt; inactive means no such curve, though single readings can be large or run the other way
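U2OS Ub(G76V)-GFP reporter; O/N plating, 0.5% FBS; cpd 46 uM–2.9 nM, 4 h, 37 °C; GFP+ cell count, 488/515 nm; norm. to basal vs 10 uM MG-132; CRC fit.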
ERK AVP inh = qHTS Assay for Inhibitors of the ERK Signaling Pathway using a Homogeneous Screening Assay. hit rate 0.99% among 72,000. AID 995, 2007. HEK293-V1b, vasopressin-stimulated pERK AlphaScreen. Potency, µM (titrated, usually from 57.5 µM), actives largely listed as inhibitors; further: nearly all actives have a fitted effect of over 55% in size
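Overnight-seeded V1b-HEK293 cells in 1% FBS got compound, then vasopressin (25 nM final, 5 min, 37C), then lysis buffer. AlphaScreen detection of phospho-ERK; activity normalized to basal and full-stimulation controls.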
HBB splicing = qHTS Assay for Modulators of Hemoglobin Beta Chain Splicing; HBB splicing reporter cell assay, activation; EGFP reporter with mutant IVS2-654 intron; response scale: normalised to 500 nM splice-correcting PNA; Potency, µM (top dose mostly 46.1 µM), actives largely listed as activators; hit rate 0.06% among 65,000; AID 925, 2007
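Compounds were applied for 2 days to HeLa EGFP-654 cells, 500/well in Optimem with 2% FCS. The reporter's EGFP is disrupted by mis-splicing of beta-globin intron IVS2-654. Readout: summed well GFP fluorescence from 488 nm laser scanning; reference was 500 nM antisense […] 654 PNA.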
HEK293 cAMP cs = qHTS Assay for Agonists of the Thyroid Stimulating Hormone Receptor: Activators of Intracellular cAMP Concentrations in Parental HEK 293. hit rate 2.5% among 73,000. parental HEK293 CNG cAMP sensor, membrane potential fluorescence. AID 938, 2007. Potency, µM (doses to about 57.1 µM), actives largely listed as activators; further: nearly all actives have a fitted effect of over 55% in size
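Counterscreen for endogenous-receptor signalling: CNG-channel HEK 293 cells report cAMP rise by membrane depolarization. After 60 min dye equilibration with 100 uM RO 20-1724, compounds incubated 30 min before bottom-read fluorescence at 590 nm.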
HEK293 cAMP cnt = Confirmation Concentration-Response Assay for Agonists of the Thyroid Stimulating Hormone Receptor: Activators of Intracellular cAMP Concentrations in Parental HEK 293; shares compounds with TSHR ag; parental HEK293 CNG biosensor, cAMP membrane potential fluorescence; activity change, negative = inhibition, % at 32.9 µM; 150 tested, under 10 active; AID 953, 2007
Of the large screens only hits and unclear results are named; the others gave an inactive call (follow-up assays come after a bar, where shown). Only some compounds are listed: those with a hit (about 3.8% of all), similar ones and a draw of the others. Unless noted, the call rests on the fitted dose curve; in most records, active means well fitted curve in the direction sought with a large enough effect; inconclusive means small, poorly fitted or top-dose-only effect, or another doubt; inactive means no such curve, though single readings can be large; an effect the other way counts as inactive or inconclusive.

Cc1ccc(OCc2nnc(SCC(=O)c3ccccc3)n2Cc2ccco2)cc1	TSHR ag inconclusive, HEK293 cAMP cs inconclusive
CCC(C)(C)n1nnnc1CN(Cc1ccco1)Cc1cc2cc3c(cc2[nH]c1=O)OCO3	TSHR ag 25.1µM, ERK AVP inh inconclusive (no result: HBB splicing) | HEK293 cAMP cnt inactive
CSC(N)=NCCC[C@@H](N)C(=O)O	none
CC(C)CC(=O)Nc1cccc(-c2cn3ccsc3n2)c1	TSHR ag 15.8µM, ERK AVP inh 15.8µM | HEK293 cAMP cnt inactive
O=C(COC(=O)C1c2ccccc2Oc2ccccc21)Nc1ccc2c(c1)OCO2	TSHR ag 25.1µM | HEK293 cAMP cnt inactive
CC(c1ccco1)N(C(=O)c1ccc(Cl)s1)c1ccccn1 (stereo not given)	TSHR ag inconclusive, HEK293 cAMP cs inconclusive | HEK293 cAMP cnt inactive
O=C(O)c1ccc(-c2ccccc2Cl)o1	none
CN1CCN(/C=N/c2c(C#N)cnn2C)CC1	none
COc1ccc(Oc2ncc3nc(-c4cn(C)c5ccccc45)c(=O)n(C4CC4)c3n2)cc1	none
CCOC(=O)c1c(N)n(CCOC(=O)c2cccs2)c2nc3ccccc3nc12	none | HEK293 cAMP cnt inactive
O=C(Nc1ccccn1)c1c(O)c2cccc3c2n(c1=O)CCC3	none
COc1ccc(CNc2nc3c(c(=O)n(Cc4ccc(F)cc4)c(=O)n3C)n2C)cc1	ERK AVP inh inconclusive
CC(O)CC(C)O (stereo not given)	none (no result: Epigenetic mod, Ub-GFP proteasome)
COc1cccc(-c2cc(NCc3ccc(OC)cc3OC)ncn2)c1	TSHR ag inconclusive, HEK293 cAMP cs inconclusive
COc1ccc(N(C)S(=O)(=O)c2cccc(C(=O)NC3=NCCS3)c2)cc1	TSHR ag 25.1µM | HEK293 cAMP cnt inactive
O=C1N(c2ccccc2)C2CS(=O)(=O)CC2N1c1ccc(Cl)c(Cl)c1 (stereo not given)	none (no result: Epigenetic mod, Ub-GFP proteasome, ERK AVP inh, HBB splicing) | HEK293 cAMP cnt inactive
c1ccc2c(c1)NC1(CCCCC1)n1c-2nc2ccccc21	none (no result: TSHR ag, Ub-GFP proteasome)
COc1ccc(-c2nc3cnc(N4CCOCC4)nc3n(Cc3cccs3)c2=O)cc1	none
O=C(CSc1nc2ccccc2c(=O)n1Cc1ccc(C(=O)NC2CC2)cc1)NCc1ccco1	none
O=C(CCBr)N1CCN(C(=O)CCBr)CC1	none (no result: Epigenetic mod, TSHR ag, Ub-GFP proteasome, HBB splicing, HEK293 cAMP cs)
CC1(C)C(=O)C(c2ccccc2)=C2CN3C(=O)N(CCc4ccccc4)C(=O)C3(Cc3ccc(C(F)(F)F)cc3)C=C21 (stereo not given)	none (no result: Epigenetic mod, Ub-GFP proteasome)
O=C=Nc1ccc(Cl)c(Cl)c1	ERK AVP inh inconclusive (no result: Epigenetic mod, Ub-GFP proteasome)
Cc1ccccc1NC(=O)CSc1nnc(-c2ccoc2C)n1CCc1ccccc1	TSHR ag 10µM, ERK AVP inh inconclusive (no result: HBB splicing) | HEK293 cAMP cnt inactive
NCCC[C@@H](CC(=O)N[C@@H]1CCNC[C@H]1C(=O)N[C@H](CC(=O)N[C@@H](CCC(=O)O)CC(=O)O)Cc1ccccc1)NC(=O)C[C@H](CO)NC(=O)[C@@H]1CNCC[C@H]1N	TSHR ag inconclusive, HEK293 cAMP cs inconclusive (no result: Epigenetic mod, Ub-GFP proteasome, ERK AVP inh)
Cc1ccc(S(=O)(=O)N2CCC(C(=O)N3CCC[C@H]3C(=O)NCc3ccco3)CC2)cc1	none
COCCNC(=O)C(c1ccc(C)o1)N(C(=O)c1snc(C(N)=O)c1N)c1ccc(C)cc1 (stereo not given)	TSHR ag 31.6µM (no result: HBB splicing) | HEK293 cAMP cnt inactive
Cc1cc(-n2c(C)cc(C(=O)CSc3nnnn3-c3ccc(Cl)cc3)c2C)no1	none (no result: TSHR ag) | HEK293 cAMP cnt inactive
CC1(c2ccccn2)Nc2ccccc2-c2nc3ccccc3n21 (stereo not given)	TSHR ag 15.8µM | HEK293 cAMP cnt inactive
COc1cccc(Cn2c(-c3cccs3)noc2=O)c1	none
COc1ccc(-c2ccc(-c3noc(C)n3)c(OC)n2)cc1	TSHR ag 3.16µM | HEK293 cAMP cnt inactive
C[C@@]12CCC(=O)C=C1CC[C@@H]1[C@@H]2[C@H](O)C[C@]2(C)[C@@H]1CC[C@]2(O)C(=O)COC(=O)CCC(=O)O	TSHR ag inconclusive, HEK293 cAMP cs inconclusive
Cc1ccc(C)c(Cn2c(C(C)O)nc3ccccc32)c1 (stereo not given)	TSHR ag 3.98µM | HEK293 cAMP cnt inactive
